Shown is part of a subset that was picked to be rich in hits.
NOMO-1 viab: STK33 inhibitor candidate reducing NOMO-1 cell viability; NOMO-1 AML viability, CellTiter-Glo luminescence, 72 h; inhibition, % (no concentration beside the values); 37,000 compounds, 7.5% hits; AID 2330; in the data active means inhibition above about 80%; inconclusive means no clear call, values can overlap the other calls
U2OS ROS induce: cancer cell ROS induction; 46,000 compounds, 2% hits; AID 624156; ROS induction (% of piperlongumine), % at 10 µM; U2OS ROS induction, H2DCF-DA fluorescence; in the data active means ROS induction above about 79%, passing the limit was not always enough; inconclusive means no clear call, values can overlap the other calls;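 further: 0% = DMSO vehicle median and 100% = reference compound median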
* hit, by the source's call; ? = inconclusive; . = not tested or not shown.

SMILES	NOMO-1 viab	U2OS ROS induce
COCCNS(=O)(=O)c1cc(OC)c(Cl)cc1OC	-15	20
COc1ccc(CN(C)C[C@@H]2Oc3c(NC(=O)Nc4ccc5c(c4)OCO5)cccc3C(=O)N([C@H](C)CO)C[C@H]2C)cc1	62	10
CC(=O)Oc1c(-c2ccccc2)oc2c(CC=C(C)C)c3c(c(OC(C)=O)c2c1=O)C=CC(C)(C)O3	24	-9
Cc1ccc(C(Nc2ccccn2)c2ccc3cccnc3c2O)cc1 (stereo not drawn)	112*	.
C=C(C)[C@@H]1CC[C@]2(C(=O)O)CC[C@]3(C)[C@H](CCC4[C@@]5(C)CCC(=O)C(C)(C)C5C(O)C[C@]43C)C12 (stereo partly drawn)	104*	64
C[C@H](CO)N1C[C@H](C)[C@H](CN(C)S(=O)(=O)c2ccc(Cl)cc2)Oc2c(NC(=O)NC3CCCCC3)cccc2C1=O	120*	97*
COc1ccc(Cn2nnc3c(=O)[nH]c(C4CCCN(S(=O)(=O)c5ccccc5)C4)nc32)cc1 (stereo not drawn)	.	139*
COCCOC(=O)N1C(=O)[C@@]2(c3cc(C#CCC(C(=O)OC)C(=O)OC)ccc31)[C@H](C(=O)N1CCN(c3ncccn3)CC1)[C@H]1C(=O)O[C@H](c3ccccc3)[C@H](c3ccccc3)N1[C@@H]2c1ccccc1OCCO	.	80*
Cn1c(SCC(=O)Nc2ccc(Br)c(Cl)c2)nnc1-c1ccccc1F	35	-15
Cc1cccc(NC(=O)CSc2nnc(-c3cccc(Br)c3)n2-c2ccccc2)c1	32	-8
COc1cccc(NC(=O)c2ccc(OC)c(OC)c2)c1	39	4
COc1ccc(S(=O)(=O)Nc2cccc3c2O[C@H](CN(C)Cc2ccc(Oc4ccccc4)cc2)[C@@H](C)CN([C@H](C)CO)C3=O)cc1	53	96*
COc1cc(/C=C/C(=O)OC2CC3CCC2(C)C3(C)C)ccc1O (stereo not drawn)	104*	?
C[C@H]1CN([C@@H](C)CO)C(=O)Cc2cc(NC(=O)C3CCCCC3)ccc2O[C@H]1CN(C)Cc1ccc(C(F)(F)F)cc1	49	-2
COc1ccc(S(=O)(=O)Nc2ccc3c(c2)CC(=O)N([C@H](C)CO)C[C@@H](C)[C@@H](CN(C)Cc2ccc(C(F)(F)F)cc2)O3)cc1	119*	37
C[C@@H]1CN([C@H](C)CO)C(=O)c2cc(NC(=O)Cc3cn(C)c4ccccc34)ccc2O[C@H]1CN(C)C(=O)Nc1cccc2ccccc12	8	9
C[C@@H]1CN([C@@H](C)CO)C(=O)c2cccc(NC(=O)c3ccc(-c4nccs4)cc3)c2O[C@H]1CN(C)Cc1ccncc1	17	18
COc1ccc(S(=O)(=O)N(C)C[C@@H]2Oc3ccc(NC(=O)c4ccncc4)cc3C(=O)N([C@H](C)CO)C[C@H]2C)cc1	12	12
C[C@@H]1CCCCO[C@H](CN(C)Cc2ccc(C(F)(F)F)cc2)[C@@H](C)CN([C@H](C)CO)C(=O)c2cc(NC(=O)Nc3ccc(C(F)(F)F)cc3)ccc2O1	113*	6
Cc1ccc(S(=O)(=O)Nc2ccc3c(c2)CC(=O)N([C@H](C)CO)C[C@@H](C)[C@@H](CN(C)Cc2ccc(Oc4ccccc4)cc2)O3)cc1	115*	18
COc1ccc(NC(=O)Nc2ccc3c(c2)CC(=O)N([C@@H](C)CO)C[C@H](C)[C@H](CN(C)C(=O)Nc2ccc(C(F)(F)F)cc2)O3)cc1	20	9
COc1cc(Br)c(/C=N/NC(=O)CCCCCCC(=O)Nc2ccccc2O)cc1OC	.	46
Cc1ccc(S(=O)(=O)Nc2cccc3c2O[C@@H](CN(C)Cc2ccc(C(F)(F)F)cc2)[C@@H](C)CN([C@H](C)CO)C3=O)cc1	90*	10
COc1ccc(NC(=O)Nc2ccc3c(c2)C(=O)N([C@@H](C)CO)C[C@@H](C)[C@@H](CN(C)Cc2ccc(-c4ccccc4)cc2)O3)cc1	116*	22
COC(=O)COc1cccc(NC(=O)c2ccc(NC(=O)c3ccco3)cc2)c1	110*	?
SMILES	NOMO-1 viab	U2OS ROS induce
C[C@H](CO)N1C[C@H](C)[C@@H](CN(C)Cc2ccc(-c3ccccc3)cc2)Oc2ccc(NC(=O)Cc3cn(C)c4ccccc34)cc2C1=O	59	199*
C[C@@H]1CN([C@@H](C)CO)C(=O)Cc2cc(NC(=O)Nc3ccccc3)ccc2O[C@@H]1CN(C)Cc1ccc(Oc2ccccc2)cc1	78	13
C[C@H]1CN([C@@H](C)CO)C(=O)c2cccc(NC(=O)Nc3ccc(F)cc3)c2O[C@@H]1CN(C)Cc1ccc(C(F)(F)F)cc1	57	15
O=C1C2CC=CCC2C(=O)N1Cc1ccccc1 (stereo not drawn)	.	-4
COc1ccc(NC(=O)Nc2ccc3c(c2)CC(=O)N([C@H](C)CO)C[C@H](C)[C@H](CN(C)S(=O)(=O)c2ccc(C)cc2)O3)cc1	122*	12
CC(C)Cn1c(=O)c2cc3c(=O)n(CC(C)C)c(=O)c3c(C(=O)c3ccc(Cl)cc3)c2c1=O	28	20
CC(C)N(Cc1ccccc1)C(=O)Nc1ccc(C(F)(F)F)cc1	.	-4
COC(=O)CN1C=C(C(=O)OC)C(c2ccc(Cl)cc2)C(C(=O)OC)=C1	.	-7
Cc1noc(C)c1S(=O)(=O)Nc1ccc2c(c1)CC(=O)N([C@@H](C)CO)C[C@H](C)[C@@H](CN(C)CC1CC1)O2	-11	-2
CC(C)NC(=O)N(C)C[C@H]1Oc2ccc(NC(=O)NC3CCCCC3)cc2C(=O)N([C@@H](C)CO)C[C@H]1C	-1	4
C[C@@H]1CN([C@H](C)CO)C(=O)CCCn2nncc2CO[C@@H]1CN(C)C(=O)Nc1ccc(-c2cccs2)cc1	.	15
COc1ccc(S(=O)(=O)Nc2ccc3c(c2)C(=O)N([C@H](C)CO)C[C@H](C)[C@H](CN(C)C(=O)Nc2ccccc2)O3)cc1	4	1
C[C@H]1CN([C@@H](C)CO)C(=O)c2cc(NC(=O)c3ccncc3)ccc2O[C@@H]1CN(C)S(=O)(=O)c1cccs1	-17	-14
COC(=O)CSc1nnc(-c2sc3ccccc3c2Cl)n1-c1ccccc1	30	14
COc1cc(C(=O)Nc2ccc(OCC(=O)O)cc2)ccc1OC(C)=O	23	2
S=C(NC1CCCCC1)Sc1ccc(Cl)cc1	122*	10
Nc1ncnc(NCc2cccnc2)c1[N+](=O)[O-]	4	-11
C[C@H](CO)N1C[C@H](C)[C@H](CN(C)C(=O)Nc2ccc(C(F)(F)F)cc2)Oc2ccc(NC(=O)Cc3cn(C)c4ccccc34)cc2CC1=O	35	8
CC(=O)O[C@H]1C(=O)[C@@]2(C)C([C@H](OC(=O)c3ccccc3)[C@]3(O)C[C@H](OC(=O)[C@H](O)[C@@H](NC(=O)c4ccccc4)c4ccccc4)C(C)=C1C3(C)C)[C@]1(OC(C)=O)CO[C@@H]1C[C@@H]2O (stereo partly drawn)	98*	-4
C[C@@H]1CN([C@H](C)CO)C(=O)Cc2cc(NS(=O)(=O)c3ccc(F)cc3)ccc2O[C@@H]1CN(C)Cc1ccc(C(=O)Nc2ccccc2N)cc1	91*	60
C[C@H]1CN([C@@H](C)CO)C(=O)c2cc(NC(=O)CCN3CCOCC3)ccc2O[C@@H]1CN(C)C(=O)Nc1cccc2ccccc12	-6	-1
O=C(c1ccco1)N(Cc1ccco1)c1ccc(O)cc1	-3	-5
Nc1ncnc(Oc2cccc3cccnc23)c1[N+](=O)[O-]	108*	-8
CSc1c(C#N)c(-c2cccs2)nn1CNC(=O)Nc1ccccc1C(F)(F)F	26	2
CCn1c(SCC(=O)c2ccc(Br)cc2)nnc1-c1ccco1	-33	3
Cc1ccsc1/C=N/NC(=O)c1ccccn1	.	2
COC(=O)C1=C2C(=O)c3c(O)cc(CO)cc3OC2C(O)C=C1 (stereo not drawn)	108*	146*
C[C@@H]1CN([C@H](C)CO)C(=O)c2cc(NS(=O)(=O)c3ccc(F)cc3)ccc2O[C@H]1CN(C)Cc1ccc(C(=O)Nc2ccccc2N)cc1	58	-6
O=C(COC(=O)c1ccc(Br)cc1)c1ccc(Br)cc1	19	12
O=c1cc(N2CCOCC2)oc2c(-c3ccccc3)cccc12	125*	85*

Screening results (PubChem)
